# Test results reported in PubChem BioAssay (EPA / NIEHS).
# Inconclusive results are not listed. Activity calls are given as the source filed them. How the source made its calls: active means hit-call score of the fitted dose curve at least 0.9, where 1 is the maximum; inconclusive means response in the unintended direction; inactive means score below 0.9.
# Biological target: Hepatocyte nuclear factor 4-alpha (Homo sapiens) (UniProt P41235)
# Assay: ATG_HNF4a_TRANS: Attagene TRANS-FACTORIAL HepG2 Assay for human Hepatocyte Nuclear Factor 4 alpha (HNF4a) (AID 2282982)
# Details: HepG2 HNF4a transactivation reporter, mRNA readout
# Protocol: ATG_TRANS is a cell-based, multiplexed-readout assay that uses HepG2, a human liver cell line, with measurements taken at 24 hours after chemical dosing in a 24-well plate.ATG_HNF4a_TRANS is one of 30 assay component(s) measured or calculated from the ATG_TRANS assay. It is designed to make measurements of mRNA induction, a form of inducible reporter, as detected with fluorescence intensity signals by Reverse transcription polymerase chain reaction (RT-PCR) and Capillary electrophoresis technology.Data from the assay component ATG_HNF4a_TRANS was analyzed into 1 assay endpoint. This assay endpoint, ATG_HNF4a_TRANS, was analyzed in the positive analysis fitting direction relative to DMSO as the negative control and baseline of activity. Using a type of inducible reporter, measures of mRNA for gain-of-signal activity can be used to understand the reporter gene at the transcription factor-level as they relate to the gene HNF4A. Furthermore, this assay endpoint can be referred to as a primary readout, because this assay has produced multiple assay endpoints where this one serves a reporter gene function. To generalize the intended target to other relatable targets, this assay endpoint is annotated to the nuclear receptor intended target family, where the subfamily is orphan.
# Human liver HepG2 cells are transiently transfected with multiple reporter transcription units (MRTUs) in 6-well plates using FuGene 6 reagent (Roche; 3 ml FuGene/1 mg DNA). The MRTU constructs are regulated by a cis-regulating element (promoter). […] A major difference between the CIS and TRANS system is that in CIS activities of endogenous TFs are measured, whereas the TRANS assay evaluates changes in activities of exogenous, chimeric NR-Gal4 proteins. […] At the end of 24 hour incubation, total RNA was isolated using TriZol reagent (Invitrogen). The isolated RNA is then reverse-transcribed using oligo(dT) primer and Mo-MLV reverse transcriptase (Invitrogen) with DNAse I (Ambion) treatment for 30 min. The one-tenth of the produced cDNA was amplified by PCR using Taq DNA polymerase (Invitrogen) and two reporter sequence-specific primers. The PCR products were fluorescently labeled by primer extension with 6-arboxyfluorescein (6-FAM) 5'-labeled reporter sequence-specific primer (2 min at 95 C, 20 s at 68 C and 10 min at 72 C) and these products were digested with 5U of HpaI (New England Biolabs) for 2h at 37 C. The fragments were purified using Qiaquick PCR columns (Qiagen), analyzed on an ABI 3130xL genetic analyzer (Applied Biosystems) with peak positions identified by using a set of X-rhodamine (ROX)-labeled MapMarker1000 molecular weight standards (BioVentures). The raw capillary electrophoresis data was processed using Attagraph software (Attagene).
# Chain of Hepatocyte nuclear factor 4-alpha (Homo sapiens) (P41235 whole entry, looked up): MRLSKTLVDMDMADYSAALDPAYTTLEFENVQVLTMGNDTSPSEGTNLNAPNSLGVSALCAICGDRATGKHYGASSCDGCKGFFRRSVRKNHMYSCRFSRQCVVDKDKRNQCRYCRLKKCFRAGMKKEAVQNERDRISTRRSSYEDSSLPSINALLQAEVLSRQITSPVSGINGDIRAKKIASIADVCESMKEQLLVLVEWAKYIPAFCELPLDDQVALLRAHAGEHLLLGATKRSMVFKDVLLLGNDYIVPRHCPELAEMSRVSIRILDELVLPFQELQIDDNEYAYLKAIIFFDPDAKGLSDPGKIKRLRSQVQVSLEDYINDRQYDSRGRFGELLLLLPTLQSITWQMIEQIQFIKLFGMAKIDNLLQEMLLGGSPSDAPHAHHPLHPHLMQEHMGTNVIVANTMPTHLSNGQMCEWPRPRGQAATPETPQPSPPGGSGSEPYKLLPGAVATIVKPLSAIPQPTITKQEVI
row,SMILES,outcome
1,CC(=O)OC1C2(C)CCC(C2)C1(C)C (stereo not given),inactive
2,CC(C)CC(O)Cc1ccccc1 (stereo not given),inactive
3,CC(C)=CC1CC(C)CCO1 (stereo not given),inactive
4,CCCOC(=O)CCCCC(=O)OCCC,inactive
5,CCc1nccnc1C,inactive
6,O=c1c2ccccc2oc2ccccc12,inactive
7,CCCCCCC1(C)CCC(=O)O1 (stereo not given),inactive
8,C1CN(SSN2CCOCC2)CCO1,inactive
9,NC(CO)(CO)CO,inactive
10,CCC(CC)C(=O)O,inactive
11,CC(C)c1ccc2c(c1)CC[C@H]1[C@](C)(CN)CCC[C@]21C,inactive
12,O=C1CCCCCN1SSN1CCCCCC1=O,inactive
13,[Cl][Nd]([Cl])[Cl],inactive
14,CC(=O)NS(=O)(=O)c1ccc(N)cc1,inactive
15,O=C(O)CCCCCCCCCC(=O)O,inactive
16,Cc1cc(O)c(Cl)c(C)c1Cl,inactive
17,Nc1nc2ccccc2[nH]1,inactive
18,CCN(CC)c1ccc(C(=O)c2ccccc2C(=O)O)c(O)c1,inactive
19,C(=CC=Nc1ccccc1)C=CNc1ccccc1,inactive
20,c1c[nH]cn1,inactive

row,SMILES,outcome
1,CCCCCCOC(=O)C(C)CC (stereo not given),inactive
2,N=c1ccn2c(n1)O[C@H]1[C@H](O)[C@@H](CO)O[C@H]12,inactive
3,CCCCCC/C=C\CCCCCCCC(=O)O,inactive
4,CC1=CC[C@H](C(C)C)C=C1,inactive
5,COC(=O)c1ccc2cc(C(=O)OC)ccc2c1,inactive
6,C=C1[C@H]2CC[C@@H]3[C@H]2C(C)(C)CCC[C@]13C,inactive
7,CCCCNc1ccc(NCCCC)c2c1C(=O)c1ccccc1C2=O,inactive
8,O=C(O)Cc1c(Cl)ccc(Cl)c1Cl,inactive
9,C#CC1(O)CC[C@H]2[C@@H]3CCC4=CCCC[C@@H]4[C@H]3CC[C@@]21C (stereo not given in full),inactive
10,C=CC=CC=CCCCCC,inactive
11,CCCCCCCC[N+](C)(CCCCCCCC)CCCCCCCC,inactive
12,O=P(O)(O)Oc1ccccc1,inactive
13,CCOC(=O)CC(C(C)=O)C(C)=O,inactive
14,NC(=O)C1CO1 (stereo not given),inactive
15,C=CC(=O)OCCOC(=O)C=C,inactive
16,CCCCCC/C=C/C=O,inactive
17,CC(C)CCCCCOC(=O)CCS,inactive
18,CCCCCCCCCCOC(C)=O,inactive
19,Cc1ccc(OC(=O)CC(C)C)cc1,inactive
20,C=C(C)C(=O)OCC(C)C,inactive
